Bioassay records from PubChem BioAssay.
Gal4-VP16 FLuc: Gal4-VP16 reporter inhibition counter-screen | Drosophila S2 Gal4-VP16 UAS-luciferase, luminescence, 20 h | Potency, µM (doses to about 53.6 µM), most hits filed as inhibitors | hit rate 3.5% among 310,000 | AID 2546;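 also: Gal4-VP16 expression switched on by copper sulfate through the metallothionein promoter; nearly all actives have a fitted effect of over 50% in size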
RORg inh: blocks mouse ROR gamma transcriptional activity | P51450 | Drosophila S2 Gal4-RORgamma UAS-luciferase reporter, 20 h | Potency, µM (highest dose often 53.6 µM), hits mostly inhibitors | hit rate 5.4% among 310,000; also: nearly all actives have a fitted effect of over 60% in size
Target sequence (P51450 whole entry, looked up, the tested form may be a part): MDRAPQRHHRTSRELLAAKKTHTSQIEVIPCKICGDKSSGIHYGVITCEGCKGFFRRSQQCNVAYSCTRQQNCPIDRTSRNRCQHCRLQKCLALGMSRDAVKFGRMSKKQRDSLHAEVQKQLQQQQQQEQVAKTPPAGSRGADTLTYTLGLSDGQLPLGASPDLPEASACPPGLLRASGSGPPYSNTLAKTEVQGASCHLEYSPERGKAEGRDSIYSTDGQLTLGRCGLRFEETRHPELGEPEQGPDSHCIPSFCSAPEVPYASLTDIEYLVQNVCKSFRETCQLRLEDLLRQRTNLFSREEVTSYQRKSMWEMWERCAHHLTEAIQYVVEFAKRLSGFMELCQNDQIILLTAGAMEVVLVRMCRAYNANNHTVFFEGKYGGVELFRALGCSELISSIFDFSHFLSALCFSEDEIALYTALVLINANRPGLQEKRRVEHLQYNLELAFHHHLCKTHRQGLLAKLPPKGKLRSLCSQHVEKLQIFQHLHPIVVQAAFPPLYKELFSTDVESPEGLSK
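Luminescence from a UAS-regulated Photinus luciferase reporter in stably transfected Drosophila Schneider cells is measured; decreased signal marks ROR gamma inhibition. Fusion expression is induced by 700 uM copper sulfate for 20 hr.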
KinaseGlo FLuc: counter-screen: inhibitors of Kinase-Glo firefly luciferase. Potency, µM (series often up to 38.3 µM), hits mostly inhibitors. hit rate 0.28% among 200,000. Q27757. Kinase-Glo luciferase, ATP luminescence, 8 min; also: nearly all actives have a fitted effect of over 60% in size
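Recombinant Kinase-Glo luciferase, 10 uM ATP (linear range), luciferin; imidazole pH 7.2 / KCl / MgCl2 / Tween / BSA buffer; 8 min RT; luminescence.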
Numbers stand for hits; i = inactive; ? = inconclusive; nt = no result given; [ ] = remark or other dose. An excerpt weighted towards active compounds, which were near 6.4% of everything screened. Calls follow the shape of the dose curve; as a rule, active = well fitted curve in the direction sought with a large enough effect; inconclusive = small, poorly fitted or top-dose-only effect, or another doubt; inactive = no such curve, though single readings can be large; an effect the other way counts as inactive or inconclusive.

SMILES | Gal4-VP16 FLuc | RORg inh | KinaseGlo FLuc
Cc1cccc(NC(=S)NCc2ccc(F)cc2)c1 | 13µM | ? | i
Cc1cc2ccccc2n1CCNC(=O)C(C)C | i | ? | i
CC(OC(=O)CCc1nc2ccccc2c(=O)[nH]1)C(=O)c1ccc(C(C)(C)C)cc1 (centres undefined) | 5.6µM | ? | i
CCOc1ccccc1NC(=S)N(CCCN1CCOCC1)Cc1cn(C)c2ccccc12 | ? | 11.2µM | i
O=C(CSc1nnc(-c2cccc(F)c2)o1)Nc1nncs1 | ? | 13µM | i
O=[N+]([O-])c1ccc(Sc2ccccn2)nc1 | i | i | nt
CC(=O)C(=Cc1cn(-c2ccccc2)nc1-c1ccccc1)C(C)=O | i | i | i
O=C(Nc1ccc2c(c1)CCC2)c1cc(S(=O)(=O)Nc2ccc(F)cc2)c(Cl)cc1Cl | 6.3µM | ? | i
O=C(NNC(=S)Nc1cccc(Cl)c1)c1ccccc1 | i | i | nt
Cc1ccc(Nc2nc(N)nc(CC#N)n2)cc1 | i | i | i
COc1ccccc1CCC(=O)NNC(=O)c1ccc(Br)cc1 | i | i | nt
O=C(CN1CCN(Cc2cccc(Cl)c2)C1=O)NCc1cccs1 | i | i | i
C=CCn1c(-c2cc(OC)c(OC)c(OC)c2)n[nH]c1=S | ? | ? | i
CCn1ccc(=N)cc1 | 16µM | i | i
CC1(C)CC(=O)C2=C(C1)Nc1ccccc1S2 | i | i | nt
O=S(=O)(c1ccccc1)N1CCC2(CCN(c3ccccc3)CC2)CC1 | i | ? | i
COc1ccccc1C(=O)OCC(=O)NC(C)CCc1ccccc1 (centres undefined) | i | i | nt
Cc1ccc(/C=N/NC(=O)Cc2ccc(Cl)cc2)c(O)c1 | 0.56µM | 0.22µM | nt
CCN(CC)S(=O)(=O)c1ccc(NC(=O)c2ccc(N(C)S(C)(=O)=O)cc2)cc1 | i | ? | i
CC(C)NC(=S)N/N=C/c1cccs1 | 1.1µM | 0.79µM | i
Cc1cc(NS(=O)(=O)c2ccc(NC(=O)c3ccc([N+](=O)[O-])c(Cl)c3)cc2)no1 | i | i | nt
CCOc1ccc(NC(=O)CN2CCC(NC(=O)C3CCCCC3)CC2)cc1 | i | i | i
O=C(COc1ccccc1)NNC(=S)NC(=O)c1ccc(Cl)cc1Cl | ? | ? | i
Cc1cc(-n2c(C)cc(C(=O)CSc3nnc4sc5ccccc5n34)c2C)no1 | i | i[10 µM] | i
O=C(CCc1ccccc1)NC(=S)Nc1ccccc1[N+](=O)[O-] | 11µM | 10µM | nt
SMILES | Gal4-VP16 FLuc | RORg inh | KinaseGlo FLuc
O=C(COc1ccc(Cl)cc1Cl)N/N=C/c1ccc(OC2OC(CO)C(O)C(O)C2O)cc1 (centres undefined) | i | 11µM | nt
CCC(OC(=O)c1cccs1)C(=O)NCc1ccc(C)cc1 (centres undefined) | i | i | i
O=S(=O)(O)c1ccc(N=Nc2ccccc2)cc1 | i | i | i[7.66 µM]
O=C(/C=C/c1ccccc1Cl)Nc1ccc(Cl)cn1 | i | ? | nt
Cn1c(=O)c2c(nc(NCc3ccco3)n2CC(O)CO)n(C)c1=O (centres undefined) | i | i | i
Cc1ccc(-c2cnn3c(N4CCOCC4)cc(C)nc23)cc1 | i | i | nt
N#Cc1c(N2CCCC(O)C2)nc(N)c2c(N)nc3c(c12)CC(=O)N3C12CC3CC(CC(C3)C1)C2 (centres undefined) | ? | 3.98µM | i
CC(C)c1ccc2[nH]c3c(c2c1)[C@@H]1CCN2C(=O)CCC[C@H](C3)[C@H]12 | i | ? | nt
Cc1cc(NC2CCCC2)n2nc(C)c(-c3ccccc3)c2n1 | i | i | nt
COC(=O)c1c(NC(=O)C(Cl)Cl)sc2c1C(C(=O)OC)CC2 (centres undefined) | 7.9µM | 4µM | nt
Cc1ccc(S(=O)(=O)N2C(=O)CCC2C(=O)O/N=C(\N)c2ccccc2)cc1 (centres undefined) | i | ? | nt
Cc1nn(C)cc1CN(C)C(=O)c1cc(-c2ccccc2)nc2ccc(Br)cc12 | i | i | i
Cc1ccc(S(=O)(=O)N2CCC(=O)CC2)cc1 | i | i | nt
O=C(COc1ccccc1)NNc1c2ccccc2nc2ccccc12 | i | i | i
O=C(N/N=C/c1ccc2c(c1)OCO2)c1cc(-c2ccccc2)nc2ccccc12 | ? | ? | i
CN1CCN(C(=S)c2cn(Cc3ccc(F)cc3)c3ccccc23)CC1 | i | ? | i
COc1cc(C)c(NC(=S)Nc2ccc(C)c(Cl)c2)cc1OC | ? | 11.2µM | i
C=CCn1c(SCC(=O)c2[nH]c(C)c(C(=O)OCC)c2C)nc2scc(-c3ccc(OC)c(OC)c3)c2c1=O | 10µM | 10µM | i
CC(C)C[C@@H](CC(=O)N[C@@H](CCC(=O)O)CC(=O)O)NC(=O)[C@@H]1CCCC[C@H]1NC(=O)C[C@H](CCCN)NC(=O)C[C@H](CO)NC(=O)[C@@H]1CNCC[C@H]1N | i | i | i
COc1cc2ncc(S(=O)(=O)c3ccccc3)c(N3CCCC(C)C3)c2cc1OC (centres undefined) | i | ? | nt
CCn1ncc(Cl)c1C(=O)Nc1cc([N+](=O)[O-])ccc1OC | i | i | i
Cn1c(=O)n(C)c2cc(NC(=O)CCl)ccc21 | ? | 11µM | i
O=C(CN1C(=O)S/C(=C\c2ccccc2)C1=O)NNC(=O)c1ccccc1O | i | i | i
Cc1ccc(S(=O)(=O)NNC(=O)c2snnc2C)cc1 | i | i | i
CNC(=S)N1CCN(c2ccccc2OC)CC1 | i | i | i
SMILES | Gal4-VP16 FLuc | RORg inh | KinaseGlo FLuc
Cc1nnc2c(N3CCN(C(=O)c4ccco4)CC3)nc3ccccc3n12 | i | i | nt
O/N=C(\CN1CCCCC1)c1ccccc1 | i | i | nt
COc1cc(/C=N\NC(=O)c2ccc(Cn3nc([N+](=O)[O-])c(Cl)c3C)o2)ccc1O | i | i | i
O=C(C1CCC1)N(CCc1ccccc1)Cc1nc2ccccc2c(=O)[nH]1 | 7.9µM | 1.8µM | i
COC(=O)[C@H](C)NC(=O)C/C=C\[C@@H](C)CO | i[10 µM] | i[10 µM] | nt
Fc1ccc(-c2n[nH]c(=S)n2/N=C/c2c[nH]c3ccccc23)cc1 | i | ? | i
CCOC(=O)C1OC1C(=O)N[C@@H](CC(C)C)C(=O)NCCC(C)C (some centres undefined) | i | i | nt
CC1CCCN(C(=O)CCNS(=O)(=O)c2ccc3c(c2)oc(=O)n3C)C1 (centres undefined) | i | i | nt
Cc1nn(C)c(Nc2ccc(Br)cc2)c1Br | 11µM | ? | i
Cc1cc(N2CCN(c3ccccc3)CC2)nc(-n2nc(C)cc2C)n1 | 1.3µM | 0.28µM | i
CC(=O)Nc1ccc(N=NC2C(=O)N(C(N)=S)N=C2C)cc1 (centres undefined) | 8.9µM | 5µM | nt
O=C(Nc1nnc(-c2cccnc2)o1)c1cccc(Cl)c1 | 0.708µM | 0.501µM | i
NS(=O)(=O)c1ccc(NC(=O)CSc2ccc3ccccc3n2)cc1 | i | i | i
CCOC(=O)C1(Cc2cccc(OC)c2)CCN(Cc2cccc(OC)c2O)CC1 | i | ? | i
CC1=NN(C(N)=S)C(=O)C1N=Nc1cccc(C(=O)O)c1 (centres undefined) | ? | 11µM | nt
